Assay results published in PubChem BioAssay (NCI).
This is part of a sample that, as a whole, favours compounds with a hit. Of some 79,000 tested, about 15% had one in any assay. A number with no mark means an inactive call. Calls of active or inactive are those of the source. Rule as the data show it: active = growth inhibition above about 70%; inactive = the rest.

Tests used:
[1] = NCI Yeast Anticancer Drug Screen. Data for the rad50 strain (AID 155);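 also: 0% = growth of vehicle-only cultures of the same strain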; details: S. cerevisiae rad50 strain growth inhibition; at 50.0 µM; stronger effect = higher value
In short: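 Yeast carrying a defined DNA repair defect were exposed to test compounds, and growth was compared with vehicle-treated controls to give percent inhibition.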

[2] = NCI Yeast Anticancer Drug Screen. Data for the mec2-1 strain (AID 157); details: S. cerevisiae mec2-1 strain, at 50.0 µM, stronger effect = higher value
In short: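 Readout is yeast growth inhibition, normalised to vehicle-treated controls, in the mec2-1 strain exposed to compound.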

[3] = NCI Yeast Anticancer Drug Screen. Data for the sgs1 mgt1 strain (AID 161);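 also: 0% = growth of cultures given vehicle only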; details: S. cerevisiae sgs1 mgt1 strain, at 50.0 µM, stronger effect = higher value
In short: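 Compounds are added to genetically altered yeast, and growth is compared with cultures given vehicle alone to give percent inhibition.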

[4] = NCI Yeast Anticancer Drug Screen. Data for the cln2 rad14 strain (AID 165);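 also: 0% = growth equal to vehicle treated cultures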; details: S. cerevisiae cln2 rad14 strain, at 50.0 µM, stronger effect = higher value
In short: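 Relative to vehicle controls, growth inhibition of compound-treated cln2 rad14 yeast was recorded.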

[5] = NCI Yeast Anticancer Drug Screen. Data for the bub3 strain (AID 167); details: S. cerevisiae bub3 mutant strain, at 50.0 µM, stronger effect = higher value
In short: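 Compounds were applied to a genetically altered yeast strain carrying a cell-cycle control defect. Growth inhibition was scored against vehicle-treated controls.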

[6] = NCI Yeast Anticancer Drug Screen. Data for the mlh1 rad18 strain (AID 175); details: S. cerevisiae mlh1 rad18 strain growth inhibition; at 50.0 µM; stronger effect = higher value
In short: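 Test agents were incubated with a yeast strain of defined genotype (DNA damage repair defect). Inhibition of growth was derived by comparison with vehicle-exposed cultures.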

Structure (SMILES)	growth inhibition [1]	growth inhibition [2]	growth inhibition [3]	growth inhibition [4]	growth inhibition [5]	growth inhibition [6]
C/C(=N\NC(=O)CC(=O)N(C(=O)c1ccc(Cl)cc1)c1ccc(C)cc1)c1ccccc1O	-2.05%	-26%	-10.2%	5.9%	-1.3%	-29.6%
COCCCCCOC	5.55%	-14.8%	-3.4%	6.6%	12.3%	1.55%
Cc1ccc(C#N)c2c1CCC2	2.65%	-10.7%	3.05%	-50%	-13%	2.6%
CCCCc1c2c(nc3c1CCC/C3=C\c1ccccc1)C(=O)CCC2	15.8%	9.1%	3.2%	12.2%	30.6%	18.1%
NC(=O)CSc1ccccc1	8%	2.1%	9.8%	10.1%	-4.5%	-8.6%
NNC(=O)COc1ccc(Br)cc1Br	33.2%	4.25%	-5.15%	26.4%	3.8%	-1.25%
Cc1c(N2CCCC2)cc2c(c1-n1cccc1)C(C)(C)CC2(C)C	-21%	-14.2%	1.55%	16.3%	6.7%	2.8%
[O-]c1c[n+](CCCC[n+]2cc([O-])on2)no1	-5.4%	-32.8%	-13.3%	3.55%	-60.7%	-1.95%
Clc1ccc(Cc2ccc(Br)cc2)cc1	43.6%	-10.3%	38.5%	2.45%	49%	13.2%
CC(=O)Oc1ccc2c(c1)c1c(OC(C)=O)c(N(C)C(C)=O)cc(OC(C)=O)c1n2C	22.4%	-0.65%	3.85%	12.4%	-3.7%	5.6%
O=C(Nc1cc(Cl)c(I)c(Cl)c1)C(F)(F)F	96.6% (active)	97.4% (active)	96.8% (active)	97% (active)	79.8% (active)	97.5% (active)
Cc1ccc(S(=O)(=O)c2ccccn2)cc1	-37.2%	-11.2%	-9.35%	-1.7%	-13%	-24.1%
COC1CCC(/C=C(\C#N)C2CCC(OC)CC2)CC1 (stereo unspecified)	37.6%	49.8%	42.8%	11.9%	51.2%	30%
O=C(O)C1C=CCN1 (stereo unspecified)	0.8%	1.2%	0.15%	-6.55%	-18.6%	-3.5%
O=C(O)C(O)c1ccc(Cl)cc1Cl (stereo unspecified)	1.3%	-5.85%	10.9%	7.25%	-19.3%	1.35%
CCN1CCCC(Nc2nc(Nc3cc(Cl)cc(Cl)c3)nc3ccc(Cl)cc23)C1 (stereo unspecified)	97.3% (active)	97.1% (active)	97.5% (active)	95.5% (active)	96.8% (active)	95.8% (active)
CN(CC(=O)O)c1ccc([N+](=O)[O-])cc1[N+](=O)[O-]	8.75%	8.55%	10.4%	52.9%	26.4%	-1.15%
CCN(CC)CC(O)CN1CCCc2ccccc21 (stereo unspecified)	-9.4%	1.5%	0.6%	-5.4%	7.85%	-13.4%
O=C1NC(=O)[C@H]2C[C@H]3C(=O)NC(=O)[C@H]3[C@@H]12	-0.7%	2.75%	-6.9%	-11.3%	3.8%	7.15%
O=C1c2ccccc2C(=O)N1CCn1[nH]c(=O)c2ccccc2c1=O	-3.25%	-10.4%	-6.55%	8.9%	-3.6%	14.1%
CCCCC(C(=O)OCC)C(=O)OCC	5.9%	4.45%	-6.35%	-53%	-2.75%	-3.2%

Structure (SMILES)	growth inhibition [1]	growth inhibition [2]	growth inhibition [3]	growth inhibition [4]	growth inhibition [5]	growth inhibition [6]
Cc1cc(OCCN(C)C)cc(C)c1Cl	-2%	-0.75%	25.1%	37.6%	-16.9%	8.8%
Cc1cc(N(CCC#N)CCC#N)ccc1/C(N=Nc1ccc(Cl)cc1)=N\NC(=O)c1ccccc1	1.3%	-2.65%	-0.5%	-10.2%	-7.3%	-31.1%
COc1c2c(c(OC)c3c1C(=O)c1ccccc1C3=O)CC=CC2	-10.6%	4.7%	-15.4%	-14.7%	-4%	-4.3%
COC1=C(C(=O)OC(C)(C)C)[C@]2(C)C(C(=O)OC(C)(C)C)C(OC)=C(C(=O)OC(C)(C)C)[C@]2(C)C1C(=O)OC(C)(C)C (stereo partly specified)	30.6%	15.4%	22.8%	17.6%	-3.25%	29.9%
Cc1cc2c(=O)cc(-c3ccc(O)cc3)oc2c(C(=O)O)c1C	2.7%	-4.45%	14.3%	24.8%	0.6%	4.4%
CC(C)CCN(C=O)c1ccccc1	1.7%	0.7%	8.05%	5.5%	-9.5%	2.15%
CN1CCCC1=Nc1ccc([N+](=O)[O-])cc1	23.1%	-3.55%	23%	-29.3%	-11.9%	25.9%
O=S(=O)(O)c1cc2nonc2c2ccccc12	2.75%	-0.85%	12.9%	9.25%	0.9%	-2.6%
O=C(CC(=O)N1CCOCC1)N1CCOCC1	4.5%	-14.8%	26.9%	7.9%	19.4%	7.45%
COc1ccc(OC)c(N=Nc2c(C)nc(N)nc2C)c1	11.3%	4.4%	7.85%	-32.6%	19.6%	10.2%
CCOC(=O)C(NC(=O)CC)(C(F)(F)F)P(=O)(OCC)OCC (stereo unspecified)	-22.5%	-12.3%	-35.7%	-11.8%	14.1%	-9.35%
N#Cc1c(-c2ccccc2)cc(-c2ccccc2)[nH]c1=O	18.6%	7.4%	16.4%	11.7%	3.5%	22.9%
CC(=O)OCN(C)C=O	25.9%	11.3%	18.7%	14.5%	11.1%	19.6%
CCCCCCCC/C=C\CCCCCCCCCCCC(=O)O	-5.7%	5.75%	0.4%	-46%	-17%	-6.25%
Nc1nc2nc(N=Nc3ccccc3)[nH]c2c(=O)[nH]1	21.5%	-1.9%	8.3%	9.25%	5.45%	8.9%
CC(=O)c1cc2c(cc1C)C(C)=C(C)C2(C)C	-3.1%	-2.35%	1.55%	-13.4%	0.65%	-2.9%
O=CC(C(=O)c1ccccc1[N+](=O)[O-])c1ccccc1 (stereo unspecified)	9.6%	5.7%	15.9%	15.8%	13.7%	13.4%
CCOC(=O)N/N=C(/OCC)c1ccccc1	9.75%	2.7%	-7.2%	5.8%	13.8%	5.8%
CCOC(=O)NNC(C)(C)C	4.15%	4.35%	4.5%	21.8%	-9%	-3.7%
NC(Cc1ccccc1CP(=O)(O)O)C(=O)O (stereo unspecified)	-46.8%	-41.1%	-16.4%	-4.9%	-29.9%	-44.2%
